Growth data for 8 compounds are collected here from PubChem BioAssay (NCI).

Test systems include NCI-H23 lung; NCI-H226 lung; NCI-H322M lung; HOP-62 NSCLC; NCI-H460 lung; HOP-92 NSCLC; NCI-H522 lung; A549/ATCC NSCLC; COLO 205 colon; DU-145 prostate; K-562 leukemia; MALME-3M melanoma; MDA-MB-231 breast; RXF 393 renal; SF-268 CNS; SF-295 CNS; SF-539 CNS; UACC-257 melanoma; M14 melanoma; 786-0 renal.
Common to all, as to experiment: NCI-60 one-dose screen, 48 h (100 = growth as untreated, 0 = no growth, -100 = all killed)
Details in all cases: 10 µM unless noted

The panel holds about 83,000 compounds, 20% with a hit somewhere; the sample as a whole holds those more often.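 Results are percent growth after 48 hours of single-concentration exposure. 100 means growth as in untreated cells, lower positive values show inhibition; negative values down to -100 show cell death.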 A number with no mark means an inactive call. Activity calls are given as the source filed them. Rule for the calls: active = growth percent below 10; inactive = the rest.

For the compound `N#C/C(=C\c1ccccn1)c1nc2cc(Cl)ccc2s1`, the growth is 72.1% in the experiment on NCI-H23 lung; 67.9% in the experiment with NCI-H226 lung; 87.1% in the experiment on NCI-H322M lung; 63.5% in the experiment with HOP-62 NSCLC; 92% in the experiment with NCI-H460 lung; 55.8% in the experiment on HOP-92 NSCLC. Further, the growth with NCI-H522 lung was 63.4%; in the experiment on A549/ATCC NSCLC, 78.1%; in the experiment on COLO 205 colon, 101%; with DU-145 prostate, 92.8%; in the experiment on K-562 leukemia it was 48.3%; in the experiment on MALME-3M melanoma it was 87.5%. Besides, the growth in the experiment with MDA-MB-231 breast was 61.3%; in the experiment with RXF 393 renal, 60.3%; in the experiment with SF-268 CNS it was 68.8%; in the experiment on SF-295 CNS, 94.4%; in the experiment on SF-539 CNS it was 63.1%; in the experiment with UACC-257 melanoma it was 91.8%. Also, in the experiment on M14 melanoma, the growth is 89.9%.

As for `COc1ccc(C(=O)C2C(C#N)C(C#N)C3c4ccccc4C=CN23)cc1` (stereo not given), the growth in the experiment on NCI-H23 lung was 83.3%; with NCI-H226 lung it was 74.7%; in the experiment with NCI-H322M lung it was 89%; in the experiment on HOP-62 NSCLC it was 92.9%; with NCI-H460 lung, 97.7%; in the experiment with HOP-92 NSCLC it was 85.9%. The growth in the experiment on NCI-H522 lung was 71.9%; in the experiment on A549/ATCC NSCLC it was 87.2%; in the experiment on DU-145 prostate, 103%; in the experiment with K-562 leukemia, 73.1%; with MALME-3M melanoma, 92.1%; in the experiment with MDA-MB-231 breast, 79.2%. Besides, the growth in the experiment on RXF 393 renal was 77.9%; in the experiment on SF-268 CNS, 91%; in the experiment on SF-295 CNS, 95.8%; with SF-539 CNS, 95.4%; with UACC-257 melanoma it was 85.7%; with M14 melanoma, 96.2%.

As to `Brc1ccc2[nH]cc(-c3cncn3CCc3ccccc3)c2c1`, the growth in the experiment on NCI-H23 lung was 37.9%; with NCI-H226 lung, 53.5%; in the experiment on NCI-H322M lung, 74.3%; with HOP-62 NSCLC, 63.4%; with NCI-H460 lung it was 66.5%; in the experiment on HOP-92 NSCLC, 23.4%. Moreover, the growth was 51.1% with NCI-H522 lung; 56.7% in the experiment with A549/ATCC NSCLC; 66.3% in the experiment on COLO 205 colon; 68.1% in the experiment with DU-145 prostate; 27.3% in the experiment on K-562 leukemia; 65% with MALME-3M melanoma. Also, the growth was 65.4% in the experiment on MDA-MB-231 breast; 38.1% in the experiment on RXF 393 renal; 50.3% in the experiment on SF-268 CNS; 37.7% in the experiment with SF-295 CNS; 65.2% in the experiment on SF-539 CNS; 48.3% in the experiment with UACC-257 melanoma. Further, in the experiment with M14 melanoma, the growth is 53.3%.

Take `N#C/C(=C\c1ccc(C(F)(F)F)cc1)c1cc2ccccc2[nH]1`: the growth in the experiment with NCI-H23 lung was 98.1%; in the experiment on NCI-H226 lung, 101%; in the experiment with NCI-H322M lung, 100%; in the experiment on HOP-62 NSCLC, 99.8%; in the experiment with NCI-H460 lung it was 97.7%; with HOP-92 NSCLC it was 119%. The growth is 84.5% in the experiment with NCI-H522 lung; 100% in the experiment on A549/ATCC NSCLC; 113% with COLO 205 colon; 105% in the experiment on DU-145 prostate; 90.3% in the experiment with K-562 leukemia; 103% with MALME-3M melanoma. In addition, the growth in the experiment on MDA-MB-231 breast was 92.7%; in the experiment with RXF 393 renal, 113%; in the experiment with SF-268 CNS, 99.4%; in the experiment on SF-295 CNS it was 99.8%; in the experiment on SF-539 CNS, 107%; with UACC-257 melanoma, 104%. Further, the growth in the experiment on M14 melanoma was 108%.

For the compound `CCOC(=O)C1=C(CCl)NC(=O)NC1c1ccc2c(c1)OCO2` (stereo not given), the growth in the experiment with NCI-H23 lung was 48.3%; with NCI-H226 lung, 88.5%; in the experiment on NCI-H322M lung, 88.1%; with HOP-62 NSCLC it was 53.8%; with NCI-H460 lung, 76.9%; in the experiment on HOP-92 NSCLC, 60.1%. Further, the growth in the experiment on NCI-H522 lung is -42.3% (active); with A549/ATCC NSCLC, 66.1%; in the experiment with 786-0 renal it was 43.2%; in the experiment on DU-145 prostate, 36.6%; with MALME-3M melanoma it was 18.5%; in the experiment on MDA-MB-231 breast, 39.4%. Also, the growth was 39.1% in the experiment with RXF 393 renal; 66.9% in the experiment with SF-268 CNS; 71.1% in the experiment on SF-295 CNS; 16.5% with SF-539 CNS; 67.2% in the experiment on UACC-257 melanoma; 32.3% in the experiment with M14 melanoma.

Consider `CCOC(=O)c1cc(C(=O)c2ccc(Br)cc2)n2ccc(/C=C/c3cc[n+](CC(=O)c4ccc(OC)cc4)cc3)cc12`, for which the growth in the experiment with NCI-H23 lung is 92.5%; in the experiment with NCI-H226 lung, 101%; in the experiment with NCI-H322M lung it was 96.2%; with HOP-62 NSCLC, 100%; with NCI-H460 lung, 96.4%; in the experiment on HOP-92 NSCLC, 96.4%. Further, the growth with NCI-H522 lung was 91.8%; in the experiment on A549/ATCC NSCLC, 73.3%; in the experiment with COLO 205 colon, 91.7%; in the experiment on DU-145 prostate, 87%; in the experiment with K-562 leukemia it was 3.23% (active); in the experiment on MALME-3M melanoma, 97.9%. The growth is 71.6% in the experiment with MDA-MB-231 breast; 94.4% with RXF 393 renal; 110% in the experiment with SF-268 CNS; 103% in the experiment with SF-295 CNS; 102% in the experiment on SF-539 CNS; 100% in the experiment with UACC-257 melanoma. Moreover, in the experiment on M14 melanoma, the growth is 95.9%.

Consider `O=C(CNCCN1CCOCC1)N1c2cccc3cccc(c23)N(C(=O)CNCCN2CCOCC2)C1c1cn(-c2ccccc2)nc1-c1cccc([N+](=O)[O-])c1`, for which the growth is 95.8% in the experiment on NCI-H23 lung; 81.4% in the experiment on NCI-H226 lung; 97.6% in the experiment on NCI-H322M lung; 89.7% with HOP-62 NSCLC; 96% in the experiment on NCI-H460 lung; 53.2% with HOP-92 NSCLC. Also, the growth in the experiment on NCI-H522 lung is 75.3%; in the experiment with A549/ATCC NSCLC it was 82.3%; with COLO 205 colon, 52.8%; with DU-145 prostate it was 87.8%; with K-562 leukemia, -21.4% (active); in the experiment with MALME-3M melanoma it was -87.3% (active). In addition, the growth was 54.4% with MDA-MB-231 breast; 47.9% with RXF 393 renal; 69.6% with SF-268 CNS; 100% with SF-295 CNS; 63.3% in the experiment with SF-539 CNS; 90.3% with UACC-257 melanoma. The growth in the experiment on M14 melanoma is -16.1% (active).

In the case of `O=C(C[n+]1cccc2ccccc21)c1ccc(O)c(O)c1`, the growth in the experiment on NCI-H23 lung was 78.5%; in the experiment on NCI-H226 lung it was 62.1%; with NCI-H322M lung, 93.5%; with HOP-62 NSCLC, 102%; in the experiment with NCI-H460 lung it was 92.6%; in the experiment with HOP-92 NSCLC, 73.2%. The growth with NCI-H522 lung was 20.9%; with A549/ATCC NSCLC it was 84.4%; with COLO 205 colon it was 56.4%; in the experiment with DU-145 prostate, 84.8%; in the experiment with K-562 leukemia it was 28.5%; in the experiment on MALME-3M melanoma it was 53.9%. For the same compound, the growth was 59.1% in the experiment with MDA-MB-231 breast; 49.6% in the experiment with RXF 393 renal; 84.7% in the experiment on SF-268 CNS; 105% in the experiment on SF-295 CNS; 91.2% with SF-539 CNS; 78.1% in the experiment on UACC-257 melanoma. For the same compound, the growth with M14 melanoma was -83.4% (active).
